The structures appear in SMILES notation. This is part of a sample that, as a whole, favours compounds with a hit. Of some 83,000 tested, about 20% had one in any assay.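 Single-dose data. Exposure time 48 hours. Values below 10 considered active.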 A number with no mark means an inactive call. The source made the active and inactive calls.

Among the data in PubChem BioAssay (NCI) are growth values, retold here.

Some test systems named below: SN12C renal; UO-31 renal; TK-10 renal; ACHN renal; CAKI-1 renal; CCRF-CEM leukemia; MOLT-4 leukemia; A498 renal; SR leukemia.
Holding throughout (assay): NCI-60 one-dose screen, 48 h (100 = growth as untreated, 0 = no growth, -100 = all killed)
Common to all, as to settings: 10 µM

With `CCOC(=O)N1C/C(=C/c2ccc(F)cc2)C(=O)/C(=C/c2ccc(F)cc2)C1`, the growth with SN12C renal is -43.8% (active); in the test on UO-31 renal, -55.6% (active); in the test on TK-10 renal, 2.65% (active); with ACHN renal, -28% (active); with CAKI-1 renal, -16% (active); in the test on CCRF-CEM leukemia, -1.18% (active). Moreover, the growth in the test with MOLT-4 leukemia is 2.2% (active).

Take `Nc1c(C(=O)Nc2ccccc2)sc2nc3c(cc12)CCCC3`: the growth with SN12C renal is 40.1%; in the test on UO-31 renal it was 44.7%; in the test with TK-10 renal, 71.7%; in the test on CAKI-1 renal, 26.7%; in the test on A498 renal, -8.95% (active); with CCRF-CEM leukemia it was 13.1%. Besides, the values for the growth with MOLT-4 leukemia and in the test with SR leukemia were 15.7% and 10.8%, respectively.

For the molecule `O=S(=O)(NCCCNc1nccc(-c2c(-c3ccc(F)cc3)nc3sccn23)n1)c1ccc(F)cc1`, the growth with SN12C renal is 52.3%; in the test on UO-31 renal it was 3.14% (active); in the test with TK-10 renal, 38.3%; with CAKI-1 renal it was 29.9%; in the test on A498 renal, 56.3%; in the test on CCRF-CEM leukemia, 17.5%. In addition, the growth in the test with MOLT-4 leukemia is 22.6%; in the test on SR leukemia, 25.5%.

Turning to `CCCCCCCC(C)NCCO` (stereo unspecified), the growth in the test on SN12C renal was 112%; in the test with UO-31 renal it was 80.8%; with TK-10 renal, 105%; with ACHN renal, 117%; with CAKI-1 renal it was 97.1%; in the test on A498 renal it was 104%. In addition, the results for the growth in the test with MOLT-4 leukemia and in the test with SR leukemia were 99.6% and 108%, respectively.

Take `O=C(c1ccc(Cl)cc1Cl)N1CCOCC1`: the growth in the test on SN12C renal was 105%; with UO-31 renal, 83.4%; with TK-10 renal it was 101%; with ACHN renal, 103%; with A498 renal, 91.2%; in the test on CCRF-CEM leukemia, 106%. Moreover, in the test on MOLT-4 leukemia, the growth is 99.1%.

Consider `O=C1NC(=O)N(Cc2ccccc2)CC1Br` (stereo unspecified), for which the growth is 56.3% with SN12C renal; 77.6% in the test on UO-31 renal; 86.3% with TK-10 renal; 70.5% in the test on ACHN renal; 129% with A498 renal; 13% in the test on CCRF-CEM leukemia. For the same molecule, the figures for the growth in the test on MOLT-4 leukemia and in the test on SR leukemia were 57.7% and 19.7%, respectively.

For `COc1cccc(NC(=O)c2sc3nc4c(cc3c2N)C(O)CCC4)c1` (stereo unspecified), the growth with SN12C renal is 30.3%; in the test with UO-31 renal, 40.3%; in the test with TK-10 renal, 79.8%; with CAKI-1 renal it was 34.4%; in the test on A498 renal, -7.35% (active); with CCRF-CEM leukemia, 11.2%. Also, the growth in the test on MOLT-4 leukemia is 6.41% (active); with SR leukemia, 0.382% (active).

In the case of `FC(F)(F)c1ccc2nc(-c3nc(-c4ccccc4)n4ccccc34)[nH]c2c1`, the growth in the test on SN12C renal was 53%; in the test on UO-31 renal, 80.9%; with TK-10 renal, 94.2%; with ACHN renal it was 81.1%; in the test on CAKI-1 renal it was 99.9%; with A498 renal, 107%. The growth is 47.8% in the test with MOLT-4 leukemia and 19.6% with SR leukemia.

Consider `COc1ccc2c(c1)O/C(=C\c1ccc([N+](=O)[O-])s1)C2=O`, for which the growth in the test with SN12C renal is 41.6%; in the test with UO-31 renal, 24%; in the test with TK-10 renal it was 42.5%; in the test with CAKI-1 renal, 44.2%; in the test on A498 renal, 85.1%; in the test with CCRF-CEM leukemia it was 10.1%. The growth with MOLT-4 leukemia was 10.7%; with SR leukemia, 12.1%.

Consider `Nc1c(C(=O)Nc2ccccc2)sc2nc3c(cc12)C(O)CCC3` (stereo unspecified), for which the growth is 39.6% with SN12C renal; 49.4% in the test with UO-31 renal; 69.8% in the test with TK-10 renal; 41.4% in the test with CAKI-1 renal; -10.1% (active) with A498 renal; 14.2% with CCRF-CEM leukemia. Also, the growth in the test on MOLT-4 leukemia is 11.9%; in the test on SR leukemia, 7.36% (active).

In the case of `Fc1ccc2nc(-c3nc(-c4ccccc4)n4ccccc34)[nH]c2c1`, the growth is 16.9% in the test with SN12C renal; -32.9% (active) with UO-31 renal; -30.2% (active) in the test with TK-10 renal; 10.1% in the test with ACHN renal; -0.279% (active) in the test on CAKI-1 renal; -16.8% (active) in the test with A498 renal. The figures for the growth in the test on MOLT-4 leukemia and with SR leukemia were 39.8% and 38%, respectively.

`Nc1nc(-c2ccccc2Cl)cc(-c2ccc(Cl)cc2Cl)n1`: the growth in the test with SN12C renal is 79.6%; in the test with UO-31 renal, 62.5%; with ACHN renal, 86%; in the test with CAKI-1 renal, 68%; in the test on A498 renal, 53.7%; with CCRF-CEM leukemia, 57.5%. Further, the growth in the test on MOLT-4 leukemia is 52.6%; in the test on SR leukemia, 25.4%.

`COc1cc(C2CC(c3ccc(Nc4ccnc5cc(Cl)ccc45)cc3)=NN2c2ccc(Cl)cc2)cc(OC)c1OC` (stereo unspecified): the growth in the test with UO-31 renal was 18.4%; in the test with TK-10 renal, 64.1%; in the test with ACHN renal, 38%; in the test on CAKI-1 renal, 18.6%; in the test with A498 renal it was 52.3%; with CCRF-CEM leukemia it was 28%. Besides, the growth was 31.5% in the test with MOLT-4 leukemia and 12.2% in the test with SR leukemia.

As for `COc1cc(-c2nn3c(/C=C4/C(=O)Nc5ccccc54)c(-c4ccc(C)cc4)nc3s2)cc(OC)c1OC`, the growth in the test with UO-31 renal was 73.1%; with TK-10 renal, -18.7% (active); in the test with ACHN renal it was 81.1%; in the test with CAKI-1 renal it was 64.6%; in the test on A498 renal, 98.9%; in the test on CCRF-CEM leukemia, 67.4%. The results for the growth in the test on MOLT-4 leukemia and with SR leukemia were 47.8% and 26.5%, respectively.

Turning to `CSc1nc(=O)n(Cc2ccc(F)cc2)c(=O)n1Cc1ccc(C)cc1`, the growth is 96.3% in the test with SN12C renal; 80.1% with UO-31 renal; 101% with ACHN renal; 84.9% in the test with CAKI-1 renal; 106% in the test with A498 renal; 98.5% in the test on CCRF-CEM leukemia. Also, in the test on SR leukemia, the growth is 84.4%.

In the case of `COc1ccc(-c2nc3sc(-c4ccc(OC)cc4)c(-c4ccc(OC)cc4)n3c2/C=C/c2ccc(C(C)C)cc2)cc1`, the growth is 83.6% in the test with UO-31 renal; 97.7% in the test with TK-10 renal; 97.9% in the test on ACHN renal; 82.2% with CAKI-1 renal; 99.1% in the test with A498 renal; 96% with CCRF-CEM leukemia. For the same molecule, the growth with SR leukemia was 97.4%.

For `O=C(Nc1ccc(CO)cc1)c1ccccc1Nc1ccnc(C(F)(F)F)c1`, the growth with SN12C renal was 95.6%; in the test with UO-31 renal it was 81.5%; in the test on CAKI-1 renal, 95.8%; in the test on A498 renal, 95.7%; in the test with CCRF-CEM leukemia, 89.7%; with MOLT-4 leukemia it was 98.4%. The growth in the test on SR leukemia was 82.9%.
